Reference: PubChem BioAssay
The source made the active and inactive calls. Rule as the data show it, unless noted: active = inhibition above about 30%; inactive = the rest.

test: 384-well plate pilot, post-Golgi transport modulator project, inhibition of yeast transport mutant growth (AID 636; in the data active = inhibition above about 31%); settings: absorbance 615 nm, about 18 h, hits give high values

inhibition, inactive:
O=c1c2ccccc2c(C=Nc2ccc(Cl)cn2)c(O)n1-c1cc(Cl)ccc1N1CCOCC1 -0.65%
CCSC1=C(C#N)C(c2cccc(OC)c2)CC(=O)N1 (stereo not given) 0.53%
COc1ccc(S(=O)(=O)N2CCC(C(=O)NCc3ccco3)CC2)cc1 -4.53%
CS(=O)(=O)N1CCN(C(=O)c2ccc(-c3ccccc3)cc2)CC1 -2.99%
COc1ccc(-c2noc(C3CCCN(C(=O)CCc4ccccc4)C3)n2)cc1 (stereo not given) -1.97%
CN(C)c1cccc(N=C2C=C(N3CCOCC3)CC(C)(C)C2)c1 -1.04%
CCN(c1ccccc1)S(=O)(=O)c1ccc(F)cc1C -1.04%
CCC(C)c1ccc(NC(=O)C2CC2)cc1 (stereo not given) -1.82%
Cn1c(SCc2c(F)cccc2Cl)nnc1-c1cccs1 -1.33%
CCOC(=O)C1CCN(S(=O)(=O)c2cccc(-c3csc(C)n3)c2)CC1 -5.2%
Cc1nnc(SCC(=O)N2CCC(C(N)=O)CC2)s1 -1.2%
O=C(NCC(=O)N(CCc1ccccc1)C(C(=O)NC1CCCC1)c1cccnc1)c1ccco1 (stereo not given) -2.24%
c1ccc2c3nnc4n(c-3nc2c1)CCCS4 -1.32%
CCCSC1=C(C#N)C(c2ccccc2OCC)CC(=O)N1 (stereo not given) -2.5%
CC(C)Cc1nnc(NC(=O)CCC(=O)N2CCOCC2)s1 -4.8%
CSC1CCCCC1(O)CSc1nc2c(cc1C#N)CCCC2 (stereo not given) -0.66%
CCOC(=O)C1CCCN(S(=O)(=O)c2cccs2)C1 (stereo not given) 0.66%
C=CCn1c(Cc2csc(N)n2)nnc1SCC(=O)OCC -2.63%
Cc1cc(C)n(Cc2nc3ccccc3n2C)n1 0.52%
CC(O)CN(Cc1cccc(Cl)c1)CC(C)O (stereo not given) -1.32%
CCCCn1c(NC(=O)CC)c(C#N)c2nc3ccccc3nc21 -6.67%
CCC(=O)c1ccc(OCC(=O)N2CCc3cc(OC)c(OC)cc3C2)cc1 -2.34%
Cn1c(-c2ccc(F)cc2)cnc1NCc1ccccc1 -3.03%
C=CCn1c(SCC(=O)NCC2CCCO2)nnc1C1CCCCC1 (stereo not given) -6.88%
COc1ccccc1-c1nc(C(F)(F)F)c(OC)o1 -1.97%
CCOc1ccc(C(=O)Cc2ccc3oc(C(=O)O)cc3c2)c(O)c1 -4.29%
COc1cccc(C(=O)Nc2cc(NC(=O)c3ccco3)ccc2OC)c1 -3.64%
Cc1c(Cc2ccccc2)sc(N)c1C(N)=O -3.77%
COC(=O)c1cc(-c2c(C)nn(-c3ccccc3)c2C)n[nH]1 -2.63%
O=C1CN(c2ccccc2F)C(=O)CN1c1ccccc1F -1.97%
CC(C)c1nnc(NC(=O)CCC(=O)NCc2ccc3c(c2)OCO3)s1 -5.2%
COC(=O)c1c(N)sc(C(=O)N2CCOCC2)c1C -0.4%
COC(=O)c1ccc(C2CC(=O)Nc3cc(OC)c(OC)c(OC)c32)cc1 (stereo not given) -3.47%
CC(C)c1ccc(NC(=O)C2CC(=O)N(C(C)C)C2)cc1 (stereo not given) -2.34%
O=C(Nc1ccc(Cl)cc1)N1CCSCC1 -1.45%
CCCSc1nnc(-c2ccccc2NC(=O)CC)c(=O)[nH]1 -5.87%
CC1(C)CC(=O)C2=C(C1)Nc1nc(SCCN3CCOCC3)[nH]c(=O)c1C2c1cccs1 (stereo not given) 1.69%
Cc1ccc(SCCC(=O)N(C)C)cc1 -2.89%
COc1ccc(S(=O)(=O)N2CCN(Cc3ccc(Cl)cc3)CC2)cc1 -0.4%
COc1cc(NC(=O)Cc2ccccc2OC)cc(OC)c1 0.27%

test: growth suppression of yeast trafficking mutant, preliminary HTS, modulators of trafficking downstream of Golgi apparatus project, 1536-format plate, OD 615 nm (AID 637); settings: yeast transport mutant growth, absorbance 615 nm, 18 h; hits give high values

inhibition, inactive:
O=c1c2ccccc2c(C=Nc2ccc(Cl)cn2)c(O)n1-c1cc(Cl)ccc1N1CCOCC1 -3.49%
CCSC1=C(C#N)C(c2cccc(OC)c2)CC(=O)N1 (stereo not given) -1.9%
COc1ccc(S(=O)(=O)N2CCC(C(=O)NCc3ccco3)CC2)cc1 -3.97%
CS(=O)(=O)N1CCN(C(=O)c2ccc(-c3ccccc3)cc2)CC1 8.25%
COc1ccc(-c2noc(C3CCCN(C(=O)CCc4ccccc4)C3)n2)cc1 (stereo not given) 11.1%
CN(C)c1cccc(N=C2C=C(N3CCOCC3)CC(C)(C)C2)c1 -8.41%
CCN(c1ccccc1)S(=O)(=O)c1ccc(F)cc1C -5.71%
CCC(C)c1ccc(NC(=O)C2CC2)cc1 (stereo not given) 2.06%
Cn1c(SCc2c(F)cccc2Cl)nnc1-c1cccs1 -5.87%
CCOC(=O)C1CCN(S(=O)(=O)c2cccc(-c3csc(C)n3)c2)CC1 3.81%
Cc1nnc(SCC(=O)N2CCC(C(N)=O)CC2)s1 -5.24%
O=C(NCC(=O)N(CCc1ccccc1)C(C(=O)NC1CCCC1)c1cccnc1)c1ccco1 (stereo not given) -6.98%
c1ccc2c3nnc4n(c-3nc2c1)CCCS4 4.6%
CCCSC1=C(C#N)C(c2ccccc2OCC)CC(=O)N1 (stereo not given) 3.33%
CC(C)Cc1nnc(NC(=O)CCC(=O)N2CCOCC2)s1 0.63%
CSC1CCCCC1(O)CSc1nc2c(cc1C#N)CCCC2 (stereo not given) -1.9%
CCOC(=O)C1CCCN(S(=O)(=O)c2cccs2)C1 (stereo not given) -6.03%
C=CCn1c(Cc2csc(N)n2)nnc1SCC(=O)OCC -6.67%
Cc1cc(C)n(Cc2nc3ccccc3n2C)n1 4.92%
CC(O)CN(Cc1cccc(Cl)c1)CC(C)O (stereo not given) 4.13%
CCCCn1c(NC(=O)CC)c(C#N)c2nc3ccccc3nc21 -2.38%
CCC(=O)c1ccc(OCC(=O)N2CCc3cc(OC)c(OC)cc3C2)cc1 -4.6%
Cn1c(-c2ccc(F)cc2)cnc1NCc1ccccc1 4.6%
C=CCn1c(SCC(=O)NCC2CCCO2)nnc1C1CCCCC1 (stereo not given) -0.32%
COc1ccccc1-c1nc(C(F)(F)F)c(OC)o1 17.9%
CCOc1ccc(C(=O)Cc2ccc3oc(C(=O)O)cc3c2)c(O)c1 7.62%
COc1cccc(C(=O)Nc2cc(NC(=O)c3ccco3)ccc2OC)c1 -2.22%
Cc1c(Cc2ccccc2)sc(N)c1C(N)=O 5.71%
COC(=O)c1cc(-c2c(C)nn(-c3ccccc3)c2C)n[nH]1 -4.76%
O=C1CN(c2ccccc2F)C(=O)CN1c1ccccc1F -0.63%
CC(C)c1nnc(NC(=O)CCC(=O)NCc2ccc3c(c2)OCO3)s1 2.86%
COC(=O)c1c(N)sc(C(=O)N2CCOCC2)c1C -5.87%
COC(=O)c1ccc(C2CC(=O)Nc3cc(OC)c(OC)c(OC)c32)cc1 (stereo not given) 0.63%
CC(C)c1ccc(NC(=O)C2CC(=O)N(C(C)C)C2)cc1 (stereo not given) -2.86%
O=C(Nc1ccc(Cl)cc1)N1CCSCC1 -0.16%
CCCSc1nnc(-c2ccccc2NC(=O)CC)c(=O)[nH]1 3.97%
CC1(C)CC(=O)C2=C(C1)Nc1nc(SCCN3CCOCC3)[nH]c(=O)c1C2c1cccs1 (stereo not given) 24%
Cc1ccc(SCCC(=O)N(C)C)cc1 0%
COc1ccc(S(=O)(=O)N2CCN(Cc3ccc(Cl)cc3)CC2)cc1 -3.81%
COc1cc(NC(=O)Cc2ccccc2OC)cc(OC)c1 -6.67%
